Measured values from PubChem BioAssay (NCATS).
Records with an inconclusive call do not appear. Values without a mark were called inactive. Active and inactive are the calls of the source. The call rests on the fitted dose curve; in most records, active means well fitted inhibition curve with a large enough effect; inconclusive means small, poorly fitted or top-dose-only effect; inactive means flat fitted curve, though single readings scatter.

Tests used:
Test in all cases: Cytotoxic Profiling of Annotated Libraries Using Quantitative High-Throughput Screening (AID 1296008); further: nearly all actives have a fitted effect of over 60% in size
Settings in all cases: Five cell lines viability, CellTiter-Glo ATP luminescence, 48-72 h; max response: hits give low values
HEK293 = tested on: HEK293
Procedure, shortened: (§1)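 Cytotoxicity was measured as CellTiter-Glo ATP luminescence, read after 10 min at room temperature. Compound treatment of the cells lasted 48 or 72 hr at 37 degrees Celsius in a qHTS format.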

HaCat = tested on: HaCat
Procedure, shortened: as §1

KB-3-1 = tested on: KB-3-1
Procedure, shortened: as §1
On the % scale 0 is the no-effect control and ±100 the full control effect; potency means the concentration at half of the fitted maximal effect.

SMILES: CC(=O)c1cc(C(=O)N[C@@H](C)Cn2ccc(-c3ccc(C#N)c(Cl)c3)n2)[nH]n1
- Potency (HEK293): 23.1 µM (active)
- max response (HaCat): -24.9%
- max response (KB-3-1): -26.1%

SMILES: C=CC(=O)N1CCN(C(=O)CNc2cc(I)c(Cl)cc2O)CC1
- Potency (HEK293): 13 µM (active)
- outcome (HaCat): inactive
- Potency (KB-3-1): 20.6 µM (active)

SMILES: COC(=O)c1c(C)cc(OC(=O)c2c(C)cc(OC)cc2OC)cc1O[C@@H]1O[C@H](CO)[C@@H](O)[C@H](O)[C@H]1O
- max response (HEK293): -0.971%
- max response (HaCat): -0.836%
- max response (KB-3-1): -1.14%

SMILES: C=CC(=O)Nc1cc(Nc2ncc(Cl)c(-c3c[nH]c4ccccc34)n2)c(OC)cc1N(C)CCN(C)C
- Potency (HEK293): 2.06 µM (active)
- Potency (HaCat): 0.58 µM (active)
- Potency (KB-3-1): 4.11 µM (active)

SMILES: CC[C@@H](N)CNc1ccnc(-c2cc(-c3cnn(C)c3)ccc2O)n1
- Potency (HEK293): 5.17 µM (active)
- Potency (HaCat): 5.8 µM (active)
- Potency (KB-3-1): 4.61 µM (active)

SMILES: CC12CCC(OC3OC(CO)C(O)C(OC4OC(CO)C(O)C(O)C4O)C3O)CC1=CCC1C2CCC2(C)/C(=C3/COC(=O)C3)CCC12O (stereo not drawn)
- max response (HEK293): 0.267%
- outcome (HaCat): inactive
- max response (KB-3-1): -7.93%

SMILES: C=CC(C)(C)c1[nH]c2cc3c(cc2c1CC1NC(=O)C2=CCCN2C1=O)C=CC(C)(C)O3 (stereo not drawn)
- max response (HEK293): -27.4%
- outcome (HaCat): inactive
- outcome (KB-3-1): inactive

SMILES: Cn1nnc(-c2ccc(-c3ccc(N4C[C@H](COP(=O)(O)O)OC4=O)cc3F)cn2)n1
- Potency (HEK293): 0.58 µM (active)
- max response (HaCat): 0.171%
- max response (KB-3-1): -33%

SMILES: CC1=CC(=O)CC(C)(C)C1CCC(C)O[C@@H]1O[C@H](CO[C@@H]2OC[C@@H](O)[C@H](O)[C@H]2O)[C@@H](O)[C@H](O)[C@H]1O (stereo partly drawn)
- max response (HEK293): -8.79%
- max response (HaCat): 4.17%
- max response (KB-3-1): 1.12%

SMILES: O=C(/C=C\n1cnc(-c2cc(C(F)(F)F)cc(C(F)(F)F)c2)n1)N1CC(F)(F)C1
- Potency (HEK293): 1.3 µM (active)
- max response (HaCat): -18.4%
- Potency (KB-3-1): 7.31 µM (active)

SMILES: COc1ccc(C(=O)Nc2ncc(-c3ccc(C(=O)O)cc3)s2)cc1
- Potency (HEK293): 7.31 µM (active)
- Potency (HaCat): 5.8 µM (active)
- Potency (KB-3-1): 2.91 µM (active)

SMILES: COc1ccc([C@@]2(O)c3c(ccc(CC=C(C)C)c3O)NC(=O)[C@@H]2OC)cc1
- outcome (HEK293): inactive
- outcome (HaCat): inactive
- max response (KB-3-1): 8.3%

SMILES: COc1ccc(C(=O)C2CCN(CC(=O)N(Cc3nc4c(c(=O)[nH]3)COCC4)CC3CC3)CC2)cc1
- max response (HEK293): -4.04%
- max response (HaCat): -5.45%
- max response (KB-3-1): 9.05%

SMILES: CC1(C)CCC[C@@]2(C)C1[C@H](OC(=O)/C=C/C=C/C(=O)O)C=C1COC(=O)[C@@]12O (stereo partly drawn)
- max response (HEK293): -4.94%
- outcome (HaCat): inactive
- max response (KB-3-1): 0.106%

SMILES: CCOCc1cc(OC)c(-c2ccc(C[C@H](NC(=O)c3c(F)cccc3F)C(=O)O)cc2)c(OC)c1
- max response (HEK293): -1.31%
- outcome (HaCat): inactive
- outcome (KB-3-1): inactive

SMILES: NC[C@@](O)(c1ccc(Cl)cc1)c1ccc(-c2cn[nH]c2)cc1
- Potency (HEK293): 5.8 µM (active)
- Potency (HaCat): 8.2 µM (active)
- Potency (KB-3-1): 11.6 µM (active)

SMILES: CO[C@H]1C[C@@H]2CC[C@@H](C)[C@@](O)(O2)C(=O)C(=O)N2CCCC[C@H]2C(=O)O[C@H]([C@H](C)C[C@@H]2CC[C@@H](OP(C)(C)=O)[C@H](OC)C2)CC(=O)[C@H](C)/C=C(\C)[C@@H](O)[C@@H](OC)C(=O)[C@H](C)C[C@H](C)/C=C/C=C/C=C/1C
- Potency (HEK293): 0.0063 µM (active)
- max response (HaCat): -0.379%
- max response (KB-3-1): 3.84%

SMILES: COc1cc(O)cc(C)c1C(=O)O[C@@H]1[C@H](O)[C@@H](CO)O[C@H]1n1ccc(=O)[nH]c1=O
- Potency (HEK293): 5.63 µM (active)
- max response (HaCat): -4.84%
- max response (KB-3-1): -16.4%

SMILES: NC(=O)c1csc(C2OC(CO)C(O)C2O)n1 (stereo not drawn)
- max response (HEK293): -9.16%
- max response (HaCat): 2.41%
- outcome (KB-3-1): inactive

SMILES: CC(C)[N+]1(C)C2CCC1CC(OC(=O)C(CO)c1ccccc1)C2 (stereo not drawn)
- max response (HEK293): -4.72%
- max response (HaCat): -18.4%
- max response (KB-3-1): -2.64%

SMILES: COC(=O)C1=CO[C@@H](O[C@@H]2O[C@H](CO)[C@@H](O)[C@H](O)[C@H]2O)[C@H]2[C@@H]1C=C[C@@]21C=C([C@H](C)O)C(=O)O1
- max response (HEK293): -5.88%
- outcome (HaCat): inactive
- outcome (KB-3-1): inactive

SMILES: C=C(CCC1=C(C)[C@H]2[C@H](CC3[C@@H]4CC=C5C[C@@H](O)C[C@@H](O)[C@]5(C)C4[C@H](O)C[C@@]32C)O1)CO[C@@H]1O[C@H](CO)[C@@H](O)[C@H](O)[C@H]1O (stereo partly drawn)
- Potency (HEK293): 1.37 µM (active)
- Potency (HaCat): 4.32 µM (active)
- Potency (KB-3-1): 1.72 µM (active)

SMILES: COC(=O)CC(C)(O)CC(=O)OCc1ccc(O[C@@H]2O[C@H](CO)[C@@H](O)[C@H](O)[C@H]2O)cc1 (stereo partly drawn)
- outcome (HEK293): inactive
- max response (HaCat): 2.19%
- max response (KB-3-1): 4.52%

SMILES: Nc1ccccc1N
- Potency (HEK293): 17.2 µM (active)
- max response (HaCat): 3.79%
- max response (KB-3-1): -4.37%

SMILES: NC1CCC(Nc2cc(-c3cccc(NCc4cccc(F)c4)n3)c(Cl)cn2)CC1 (stereo not drawn)
- Potency (HEK293): 0.259 µM (active)
- Potency (HaCat): 1.03 µM (active)
- Potency (KB-3-1): 0.366 µM (active)

SMILES: CCOc1cc(CC(=O)NC(CC(C)C)c2ccccc2N2CCCCC2)ccc1C(=O)O (stereo not drawn)
- max response (HEK293): -4.19%
- max response (HaCat): 3.59%
- max response (KB-3-1): -3.75%

SMILES: CNC(=O)c1cc(Oc2ccc3nc(N[C@@H]4CCCC[C@H]4O)sc3c2)ccn1
- Potency (HEK293): 16.4 µM (active)
- outcome (HaCat): inactive
- max response (KB-3-1): -18.3%

SMILES: CNCc1ccc(-c2cc(-c3nc(-c4ccc(S(=O)(=O)C(C)C)cc4)cnc3N)on2)cc1
- Potency (HEK293): 1.16 µM (active)
- max response (HaCat): -11.6%
- Potency (KB-3-1): 1.3 µM (active)

SMILES: COc1cc(O)c2c(c1)C1=C[C@H](O)[C@@H](O)C[C@]1(C)OC2=O
- outcome (HEK293): inactive
- max response (HaCat): -2.92%
- max response (KB-3-1): 9.7%

SMILES: CC(=O)N1CCN(C(=O)Cc2ccc(Nc3ncc(F)c(Nc4ccc(C(=O)Nc5ccccc5Cl)cc4)n3)cc2)CC1
- Potency (HEK293): 6.51 µM (active)
- Potency (HaCat): 4.11 µM (active)
- Potency (KB-3-1): 5.17 µM (active)

SMILES: Cc1ccc(S(=O)(=O)n2ccc(-c3c(-c4ccc(Cl)cc4)noc3C)n2)cc1
- Potency (HEK293): 4.11 µM (active)
- outcome (HaCat): inactive
- max response (KB-3-1): -24.7%

SMILES: CN=C(N)NCCCCC/C=C(/C)CC(C)C1OC(=O)C(C)C(O)/C=C/C(C)C(O)CC(O)C(C)C(O)CCC(C)C(O)CC2(O)OC(CC(OC(=O)CC(=O)O)CC(O)CC(O)C(C)C(O)/C(C)=C/CCC1C)CC(O)C2O (stereo not drawn)
- max response (HEK293): -1.07%
- max response (HaCat): -0.878%
- max response (KB-3-1): 1.79%

SMILES: C[C@@H]1COCCN1c1cc(C2(S(C)(=O)=O)CC2)nc(-c2cccc3[nH]ccc23)n1
- Potency (HEK293): 1.46 µM (active)
- Potency (HaCat): 5.8 µM (active)
- Potency (KB-3-1): 2.59 µM (active)

SMILES: CC1(C)C2CC(OC3OC(COC4OCC(O)(CO)C4O)C(O)C(O)C3O)C1(C)CC2O (stereo not drawn)
- max response (HEK293): -3.81%
- max response (HaCat): -6.58%
- outcome (KB-3-1): inactive

SMILES: C=C(C)C1CCC(C)C12CC(O)C1(C)OC1C2OC(=O)C(N)CCC(=O)O (stereo not drawn)
- max response (HEK293): -1.87%
- outcome (HaCat): inactive
- max response (KB-3-1): 1.24%

SMILES: CN1c2ccccc2C(=O)N2CCC3c4ccccc4NC3C21 (stereo not drawn)
- Potency (HEK293): 2.55 µM (active)
- Potency (HaCat): 2.02 µM (active)
- Potency (KB-3-1): 3.6 µM (active)

SMILES: COC(=O)C12C(=O)C(C)=C(O)C1(C)C(C)=CC1C3(CO)CCC(O)C(C)(C)C3CCC12C (stereo not drawn)
- max response (HEK293): 1.96%
- outcome (HaCat): inactive
- max response (KB-3-1): -2.12%

SMILES: Cc1ccc(C(=O)Nc2noc3ccccc23)cc1
- Potency (HEK293): 18.4 µM (active)
- max response (HaCat): -29.9%
- outcome (KB-3-1): inactive

SMILES: CC(=O)SCC(=O)c1ccc(NS(=O)(=O)c2ccc(OCCCN(C)C)cc2)nc1
- Potency (HEK293): 7.31 µM (active)
- Potency (HaCat): 14.6 µM (active)
- Potency (KB-3-1): 8.2 µM (active)

SMILES: CCC(C)C(=O)OC1CC(O)C23C4OCC5(C(O)CC2C1(C)C(O)O4)C3C(=O)C(O)C1(C)C(O)(c2ccoc2)CC2OC251 (stereo not drawn)
- Potency (HEK293): 1.72 µM (active)
- Potency (HaCat): 4.85 µM (active)
- Potency (KB-3-1): 0.968 µM (active)

SMILES: CCC1C(=O)OC23C=C[C@@H]4C(C(=O)O)=CO[C@H](O[C@@H]12)[C@@H]43 (stereo partly drawn)
- max response (HEK293): -24.7%
- max response (HaCat): 2.84%
- max response (KB-3-1): -1.99%

SMILES: Cc1cc(C)c2c(N)c(C(=O)NCc3ccc(Cl)cc3)sc2n1
- max response (HEK293): -96.1%
- max response (HaCat): -6.45%
- max response (KB-3-1): -4.61%

SMILES: Cc1c(CN2CCN(C(=O)C(C)O)CC2)sc2c(N3CCOCC3)nc(-c3cnc(N)nc3)nc12 (stereo not drawn)
- Potency (HEK293): 0.651 µM (active)
- Potency (HaCat): 2.31 µM (active)
- Potency (KB-3-1): 0.58 µM (active)

SMILES: CS(=O)(=O)c1ccc(-c2nnc(/C=C/c3nnc(-c4ccc(C#N)cc4)o3)n2-c2ccccc2Cl)nc1
- Potency (HEK293): 11.6 µM (active)
- outcome (HaCat): inactive
- max response (KB-3-1): 2.94%

SMILES: C[C@H]1[C@H](O)O[C@@H]2O[C@@]3(C)CC[C@H]4[C@H](C)CC[C@@H]1[C@@]24OO3
- Potency (HEK293): 1.84 µM (active)
- Potency (HaCat): 6.51 µM (active)
- Potency (KB-3-1): 16.4 µM (active)

SMILES: Cc1nc([C@](C)(O)CO)sc1-c1cnc(N)c(O[C@H](C)c2cc(F)ccc2-n2nccn2)c1
- Potency (HEK293): 13 µM (active)
- Potency (HaCat): 14.6 µM (active)
- Potency (KB-3-1): 18.4 µM (active)
